Screening data from PubChem.
Sm TGR inh = qHTS Assay for the Inhibitors of Schistosoma Mansoni Peroxiredoxins. 3% of 360,000 active. Potency, µM (series often up to 114 µM), for inactives: at the highest dose activity change, negative = inhibition, most hits filed as inhibitors. purified TGR, DTNB reduction, TNB absorbance 405 nm. Schistosoma mansoni thioredoxin glutathione reductase (TGR), Q962Y6. AID 485364, 2010; also: nearly all actives have a fitted effect of over 60% in size
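First, TGR (20 nM dispensed) and NADPH were mixed with compound. Second, a 15 min room-temperature incubation followed. Third, further NADPH and then DTNB were added to start the reaction. Finally, TNB absorbance was monitored kinetically.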
FMDV antiviral = High Throughput Screening for Foot and Mouth Disease Virus Antivirals. 1.2% of 410,000 active. Potency, µM (titrated, usually from 57.9 µM), inactives show top-dose activity change, negative = inhibition, usual class: inhibitors. FMDV antiviral cell-based qHTS. AID 1159524, 2015; calls by dose curve; tested in HEK293T cells; also: read-out not given here; nearly all actives have a fitted effect of over 45% in size
Lassa entry inh = qHTS for Inhibitors of binding or entry into cells for Lassa Virus; Lassa virus pseudotype entry inhibition, cell reporter; Potency, µM (series often up to 37.9 µM), for the others: at the highest dose activity change, negative = inhibition, actives largely listed as inhibitors; 1.2% of 300,000 active; calls by dose curve; tested in HEK293 cells; also: nearly all actives have a fitted effect of over 50% in size
RE007 growth inh = qHTS Assay for Inhibitors of the HIV-1 protein Vpr; S. pombe RE007 Vpr strain, BacTiter-Glo ATP luminescence, 24 h; Potency, µM (series often up to 92.2 µM), without a hit: at the top dose activity change, negative = less growth, hits mostly inhibitors; 0.21% of 360,000 active; AID 651644, 2012; active = well fitted falling curve with a large enough effect; inconclusive = small, poorly fitted or top-dose-only effect; inactive = no such curve, though single readings can be large or run the other way; also: nearly all actives have a fitted effect of over 50% in size
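Fission yeast RE007 carrying one integrated HIV-1 vpr copy, seeded at OD 0.01 in PMG+AL medium with 23 nL pinned compound. Grown 24 h at 30 degrees; viability read by BacTiter-Glo luminescence after 5 min.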
HCV inh = qHTS Assay for Inhibitors of Hepatitis C Virus (HCV); Huh7.5.1 HCVcc-Cre infection, luciferase reporter, 44 h; 3.4% of 340,000 active; Potency, µM (series often up to 41.8 µM), for inactives: at the top dose activity change, negative = inhibition, actives largely listed as inhibitors
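Reporter virus HCVcc-Cre (~0.5 moi) infects cells exposed to compound; seeding density 1,000 cells/well with 4 h settling beforehand. Luminescence, 15 sec read, taken 44 h post-infection following a 15 min RT substrate incubation.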
Marburg entry inh = qHTS for inhibitors of binding or entry into cells for Marburg Virus. Marburg virus pseudotyped entry inhibition, cell reporter. Potency, µM (titrated, usually from 37.8 µM), inactives show at the highest dose activity change, negative = inhibition, usual class: inhibitors. 1.8% of 300,000 active. AID 540276, 2011; calls by dose curve; tested in HEK293 cells
* hit, by the source's call; ? = inconclusive; nt = no result shown; [ ] = remark or other dose. Compounds with a hit are over-represented: about 7.2% of the library has one in this group of screens. Unless noted, calls follow the shape of the dose curve; as a rule, active = well fitted curve in the direction sought with a large enough effect; inconclusive = small, poorly fitted or top-dose-only effect, or another doubt; inactive = no such curve, though single readings can be large; an effect the other way counts as inactive or inconclusive. % is scaled to controls: 0 for no effect and ±100 for the full control effect; potency is read from the fitted curve at half-maximal effect.

SMILES	Sm TGR inh	FMDV antiviral	Lassa entry inh	RE007 growth inh	HCV inh	Marburg entry inh
Cc1oc2c(C)c3oc(=O)c(CCC(=O)NCCCn4ccnc4)c(C)c3cc2c1C	-1%	-13%	nt	-23%	10µM*	nt
O=S(=O)(c1ccc(F)cc1)c1nc(-c2ccccc2F)oc1N1CCCCC1	10µM*	-8%	-22%	-12%	-5%	-6%
C[C@H](O)c1n(C)c(Cl)c[n+]1C	nt	nt	nt	nt	nt	9%
CC(C)c1ccc(C(=O)NC2=NCCS2)cc1	-17%	-13%	16µM*	-27%	11%	7.3µM*
O=C(N/N=C/C=C/c1ccco1)c1cnccn1	10µM*	31%	-2%	5%	13%	2%[46.1 µM]
COc1ccccc1-c1cn[nH]c1-c1ccc(OCc2ccccc2)cc1O	18%	?	1%[46.1 µM]	6%	-19%	?
OC1CCN(Cc2ccc(OCc3ccccc3)cc2)CC1	8%	-16%	7%[46.1 µM]	-6%	-16%	?
CN(Cc1ccc(OCC(O)CN2CCCCC2)cc1)Cc1ccnc2ccccc12 (stereo unspecified)	7%	?	nt	-12%	5.6µM*	nt
CC(C)CCn1c(NCCc2ccccc2)nc2c1c(=O)n(C)c(=O)n2C	-2%	20µM*	nt	-1%	?	nt
COc1ccccc1CNC(=O)c1cnc2sccn2c1=O	2%	-5%	nt	-1%	10µM*	nt
CSc1ccccc1OCc1cc(C(=O)N(C)Cc2ccc(C)o2)no1	7.9µM*	27%	?	-20%	-30%	?
C/C(=N\N1CCCCCC1)c1c(O)n(-c2ccccc2)c(=O)[nH]c1=O	2%	-26%	?	7%	1%	-16%
COC(=O)C1=C(C)N(Cc2ccccc2)C(=NCC(C)C)NC1c1cccc(C(F)(F)F)c1 (stereo unspecified)	nt	nt	?	nt	nt	9%[14.2 µM]
C1=CC2=NC34CCCCC3CC3=C(CCCC3)N4C2=CC1=NC1CCCCC1 (stereo unspecified)	nt	28µM*	nt	-10%	?	nt
CCOc1nc(NC(=O)NS(=O)(=O)Oc2cccc(F)c2)nc(-c2ccccc2)n1	1%	24%	13%[46.1 µM]	nt	nt	24%[46.1 µM]
Cc1nn(Cc2ccccc2)c2sc(C(=O)NCc3cccnc3)cc12	-1%	?	?	0%	7.9µM*	-6%
O=C(c1ccc(Cl)cc1)C1CCN(Cc2ccccc2)CC1	3%	-24%	nt	-4%	-10%	nt
CCN(CC)CCOC(c1ccccc1)c1ccc(C)cc1 (stereo unspecified)	2%	-24%	?	0%	?	8.9µM*
COc1ccccc1CCC(=O)Nc1cccc(S(=O)(=O)N2CCOCC2)c1	-20%	9%	-2%	8%	?	?
NC(=O)CC(NC(=O)Cc1ccc(Br)cc1)c1ccc(NCC2CC2)c([N+](=O)[O-])c1 (stereo unspecified)	2%	?	nt	7%	19%	nt
Oc1cccc2ccc(/C=C/c3ccccc3Cl)nc12	7%	18%	nt	nt	7.9µM*	nt
CCCCCc1c(-c2cccc(OC)c2)ncn1CCc1ccccc1OC	nt	28µM*	nt	-28%	nt	nt
COc1ccc2c(c1)-c1nc(-n3ncc(C(=O)N(C)CC4CCCN(C)C4)c3C)ncc1CC2 (stereo unspecified)	nt	-17%	nt	nt	nt	nt
CCCC(=O)Nc1cc(C)c(NC(=O)c2ccncc2)cn1	-7%	7%	2.8µM*	-21%	7%	3%
Cc1nnc(SCC2=C(C(=O)O)N3C(=O)C(NC(=O)COc4ccc(F)cc4)C3SC2)s1 (stereo unspecified)	14µM*	-5%	1%	2%	40%	2%
SMILES	Sm TGR inh	FMDV antiviral	Lassa entry inh	RE007 growth inh	HCV inh	Marburg entry inh
CNc1ncnc(Sc2nc(N)nc3nc[nH]c23)c1[N+](=O)[O-]	nt	?	2.5µM*	12%	?	?
COc1cccc(CN2CCN(Cc3cc4ccccc4o3)CC2CCO)c1 (stereo unspecified)	2%	0%	?	-7%	15%	?
COc1cccc(-c2nnc3n2N=C(C(C)(C)C)CS3)c1	-29%	-17%	-13%	-13%	11µM*	-12%
COc1cc(OC)c(NC(=O)c2nn(C)c3c2COc2ccccc2-3)cc1Cl	0.71µM*	-3%	-28%[46.1 µM]	nt	nt	-17%[46.1 µM]
OC(CNCc1ccco1)COc1ccccc1 (stereo unspecified)	0%	4%	-1%	-10%	1%	?
CC(C)C[C@H]1CNC(=S)N1CC1CCCN1C[C@H](Cc1ccccc1)N1C[C@H](Cc2ccc(O)cc2)N(CC2CCCCC2)C1=S (stereo partly specified)	nt	-21%	nt	-5%	10µM*	nt
CCOc1ccc(CCNC(=O)c2cc3n(n2)CCCN(Cc2ccc(C)cc2)C3=O)cc1OCC	2%	?	4%[46.1 µM]	nt	nt	nt
C=CCn1c(SCC(=O)N2CCc3ccccc3C2)nc2sc(C)cc2c1=O	7%	22µM*	?	14%	-22%	?
Cc1ccc(S(=O)(=O)N(C)c2ccc(OCC(=O)Nc3nc(-c4ccccc4)cs3)cc2)cc1	-8%	-29%	?	1%	?	?
O=C1CC(c2nc(-c3ccc(Cl)cc3)no2)CN1c1ccc2c(c1)OCCO2 (stereo unspecified)	-1%	-20%	23%[46.1 µM]	nt	nt	nt
CCn1cc2nc(SCc3cc(C)ccc3C)n(CCc3ccccc3)c(=O)c2n1	17%	0%	4µM*	nt	nt	nt
O=C(CCOc1ccccc1)N(Cc1cccnc1)c1nc2c(Cl)cccc2s1	1.1µM*	?	14%[46.1 µM]	nt	nt	nt
c1ccc2c(c1)CC(CN1CCNCC1)O2 (stereo unspecified)	14µM*	-13%	9%[46.1 µM]	-15%	2%	-21%[46.1 µM]
COc1cc(NC(=O)N2CCc3nc(NCc4cccc(Oc5ccccc5)c4)ncc3C2)cc(OC)c1OC	nt	?	nt	22%	nt	nt
CCCCN(C)C(=O)C1CCN(c2ccc(S(=O)(=O)N3CCOCC3)cc2[N+](=O)[O-])CC1	45µM*	-12%	-22%	5%	?	-12%
COc1ccc(C(=O)COC(=O)/C=C/c2ccco2)cc1F	22µM*	30%	nt	-7%	-1%	nt
Oc1ccccc1-c1nc(NCC2CCCO2)c2ccccc2n1 (stereo unspecified)	7%	?	12%	?	13µM*	-23%
O=C(O)CCn1cc(C=C2C(=O)NC(=S)NC2=O)c(-c2cccc(Cl)c2)n1	32µM*	-14%	?	10%	6%	14%[46.1 µM]
Clc1ccc(C2=Nn3c(nnc3-c3cc(-c4ccccc4)n[nH]3)SC2)cc1	2%	?	?	5%	?	?
CCCCCn1c(=O)c(C(=O)NCc2ccccc2Cl)c(O)c2ccccc21	3%	-28%	nt	-10%	6%	nt
O=C(N/N=C/c1sc(N2CCOCC2)nc1-c1ccccc1)c1cccc(S(=O)(=O)N2CCCC2)c1	9%	?	?	-1%	3.5µM*	?
